Results filed as inconclusive are left out. Activity calls are given as the source filed them. The call rests on the fitted dose curve.
The compounds below were run against Atrial natriuretic peptide receptor 2 (Homo sapiens) (UniProt P20594) (assay: Natriuretic polypeptide receptor (hNpr2) antagonism - Pilot subtype selectivity assay (AID 1347050)). Settings: NPR2-expressing cells, cGMP antagonist-mode read-out; series mostly up to 38.3 µM; activity change, negative = inhibition: at the top concentration.
Experimental: F. Fan, B. F. Binkowski, B. L. Butler, P. F. Stecha, M. K. Lewis, K. V. Wood, Novel genetically encoded biosensors using firefly luciferase. ACS Chem Biol 3, 346-351 (2008).
PROTOCOL TABLE (as described by Inglese J, Shamu CE and Guy RK. 2007)
SEQUENCE No. (e.g., 1, 2, 3, etc.); […] (e.g., Cells, Incubation, Reagent, etc.); VALUE and DESCRIPTION.
1. Cells. Seed 1500 HEK293 cGMP-sensor cells expressing hNpr2 per well in 4uL into Greiner 1536-well white/solid bottom high base, TC plates.
2. Incubation. Incubate plated cells at 37C in 5% CO2, 95% RH overnight.
3. Reagent. Add 1uL per well GloSensor reagent from Promega (2% final concentration) or CO2 independent media vehicle control to respective columns of Greiner 1536-well plates.
4. Incubation. Incubate plated cells at ambient temperature for 2 h., protect from light.
5. Compounds. Library compounds and DMSO vehicle control added at 23nL per well, transferred by Pin Tool.
6. Incubation. Incubate plated cells for 30 min. at ambient temperature, protect from light.
7. Detector. GloSensor baseline pre-read luminescence measured using CCD-based camera (Viewlux).
8. Compound. Add 1uL of hNppC peptide to 1 nM final concentration to stimulate hNpr2 or CO2 independent media as vehicle control.
9. Incubation. Incubate treated cells at ambient temperature for 20 min., protect from light.
10. Detector. GloSensor post-hNppC luminescence measured using CCD-based camera (Viewlux).
NOTES (numbers refer to Sequence numbers above)
1. HEK293 cells expressing hNpr2 and GIP/pGS-40F were grown to 85-95% confluence (48-72 h) in T175 culture flasks (CO2 independent media supplemented with 10% FBS, 1% Pen/Strep antibiotics, and 1 ug/mL puromycin). Trypsinize and harvest cells from T175 culture flasks and filter through 40 um cell strainer. Cells counted with Invitrogen Countess (30,000,000 - 50,000,000 cells/flask). Cells diluted to a final concentration of 375 cells/uL in CO2 independent media and a Millipore multidrop used to dispense 1500 cells per well (4uL/well) into 9 x1536-well Greiner White/Solid bottom, high base tissue-culture treated (TC) plates and one Aurora 1536-well Black/Clear bottom, low base, TC plate (for visual inspection of cell health throughout the duration of the assay).
2. Cells incubated for 24 h. at 37C in 95% RH incubator with metal lid having gas-exchange holes.
3. Prepare GloSensor Reagent (Promega): Reconstitute GloSensor luciferase substrate by adding 8.2mL Hepes buffer to 250mg substrate, mix well, protect from light and stored at -80C. Prepare a fresh 12% GloSensor solution in CO2 independent supplemented plating media (see above). Mix well and store at ambient temperature, protected from light. 1uL 12% GloSensor Luciferase Reagent added (2% final concentration) to respective columns of 9 x 1536-well Greiner plate with BioRaptr, 1uL CO2 independent plating media added to respective columns as vehicle control with BioRaptr.
4. Cells incubated for 2 h. at ambient temperature, protected from light with metal lid having gas-exchange holes.
5. 23nL of LOPAC1280 library compounds (7 plates) or DMSO vehicle control transferred to 9 Greiner white/solid bottom high base, TC plates in 7 interplate 1:5 titrations (see Yasgar, A. et al. 2008) with Pintool. Two of the 9 plates are DMSO-only in compound field at beginning and end of compound library-treated plates.
6. Cells incubated for 30-50 min. at ambient temperature protected from light with metal lid having gas-exchange holes.
7. Read cellular baseline GloSensor luminescence in presence of test library compounds on the ViewLux [Exposure = 10 s.; Gain = High; Speed = Slow; and Binning = 2X.]
8. hNppC peptide agonist solution prepared at 1 mM (in H2O) stock concentration. From this a working dilution was prepared at 6 nM in CO2 Independent media. […]
On the % scale 0 is the no-effect control and ±100 the full control effect; potency means the concentration at half of the fitted maximal effect.

Atrial natriuretic peptide receptor 2 (Homo sapiens), sequence (P20594 whole entry, looked up): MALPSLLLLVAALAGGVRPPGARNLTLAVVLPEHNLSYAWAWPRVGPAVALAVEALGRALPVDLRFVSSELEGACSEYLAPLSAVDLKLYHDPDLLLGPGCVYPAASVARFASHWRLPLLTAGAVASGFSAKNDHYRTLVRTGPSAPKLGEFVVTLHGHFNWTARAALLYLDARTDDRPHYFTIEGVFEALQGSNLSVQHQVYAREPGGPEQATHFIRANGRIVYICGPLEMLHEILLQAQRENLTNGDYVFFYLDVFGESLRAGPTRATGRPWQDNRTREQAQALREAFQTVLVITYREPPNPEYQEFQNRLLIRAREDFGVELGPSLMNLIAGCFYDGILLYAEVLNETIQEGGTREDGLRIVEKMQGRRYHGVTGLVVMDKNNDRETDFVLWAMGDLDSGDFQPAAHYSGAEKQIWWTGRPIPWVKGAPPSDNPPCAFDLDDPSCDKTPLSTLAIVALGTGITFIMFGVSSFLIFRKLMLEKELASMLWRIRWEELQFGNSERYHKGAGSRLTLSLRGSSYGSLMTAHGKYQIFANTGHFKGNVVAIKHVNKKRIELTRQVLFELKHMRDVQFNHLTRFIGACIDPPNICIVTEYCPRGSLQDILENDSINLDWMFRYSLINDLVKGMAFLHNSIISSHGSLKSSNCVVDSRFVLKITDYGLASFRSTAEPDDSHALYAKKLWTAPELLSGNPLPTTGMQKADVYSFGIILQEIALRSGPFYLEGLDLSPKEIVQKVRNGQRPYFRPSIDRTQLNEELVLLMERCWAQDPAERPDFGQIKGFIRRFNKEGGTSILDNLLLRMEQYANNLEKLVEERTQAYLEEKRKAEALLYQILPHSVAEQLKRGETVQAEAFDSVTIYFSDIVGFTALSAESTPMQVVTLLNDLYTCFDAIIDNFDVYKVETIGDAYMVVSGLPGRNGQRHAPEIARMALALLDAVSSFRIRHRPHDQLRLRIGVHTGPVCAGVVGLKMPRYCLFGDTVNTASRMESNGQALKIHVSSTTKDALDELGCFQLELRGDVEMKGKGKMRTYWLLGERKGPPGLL

SMILES	activity change, negative = inhibition	Potency
O=c1ccc2c(OCCCCc3ccccc3)c3ccoc3cc2o1	14.3% (inactive)	–
NC(=O)CNCCC(c1ccccc1)c1ccccc1	-0.0327% (inactive)	–
O=C1NC(=O)c2cc(Nc3ccccc3)c(Nc3ccccc3)cc21	-8.59% (inactive)	–
C[C@H](NC(=O)/C(C#N)=C/c1ccc(O)c(O)c1)c1ccccc1	-3.25% (inactive)	–
CC(C)Cn1c(=O)n(C)c(=O)c2[nH]cnc21	-1.78% (inactive)	–
COC(=O)C(N)Cc1ccc(Cl)cc1 (stereo not given)	-2.54% (inactive)	–
[Li+]	15.5% (inactive)	–
COc1ccc2c(c1)c(CC(=O)O)c(C)n2C(=O)c1ccccc1	-0.856% (inactive)	–
c1ccc(C2CN3CCSC3=N2)cc1 (stereo not given)	-0.515% (inactive)	–
CC(=O)NNC(=O)N1Cc2ccccc2Oc2ccc(Cl)cc21	3.84% (inactive)	–
NC1C=CC=C(C(=O)O)C1 (stereo not given)	2.03% (inactive)	–
O=C(O)c1ccccc1Nc1ccccc1	-14.5% (inactive)	–
O=C(O)c1cc(=O)cc(C(=O)O)[nH]1	1.59% (inactive)	–
CCCCCCCCCCCCCCC[C@H](O)[C@H](N)CO	0.864% (inactive)	–
COC(=O)C1=C(C)NC(C)=C([N+](=O)[O-])C1c1ccccc1C(F)(F)F (stereo not given)	7.8% (inactive)	–
NC(C(=O)N[C@@H]1C(=O)N2C(C(=O)O)=C(Cl)CS[C@H]12)c1ccccc1 (stereo not given in full)	-2.17% (inactive)	–
Brc1c(Br)c(Br)c2[nH]cnc2c1Br	0.954% (inactive)	–
c1ccc2c(c1)CC(N1CCN(c3cccc4c3OCCO4)CC1)C2	11.5% (inactive)	–
N[C@H](C(=O)O)[C@H](O)C(=O)O	10.5% (inactive)	–
O=C(N[C@@H](Cc1ccccc1)C(=O)CCl)OCc1ccccc1	–	4.14 µM (active)

SMILES	activity change, negative = inhibition	Potency
CCCC[C@@]1(C2CCCC2)Cc2cc(OCC(=O)O)c(Cl)c(Cl)c2C1=O	-1.25% (inactive)	–
CCCCCCC/C=C\CCCCCCCCC(=O)O	19.4% (inactive)	–
N[C@@H](CCCC(=O)O)C(=O)O	1.84% (inactive)	–
Nc1nc2c(nc(Br)n2C2OC3COP(=O)(O)O[C@@H]3C2O)c(=O)[nH]1 (stereo not given in full)	-4.07% (inactive)	–
CN1Cc2sccc2C(c2ccc(O)c(O)c2)C1 (stereo not given)	1.34% (inactive)	–
NC(N)=NC(N)=Nc1cccc(Cl)c1	-0.214% (inactive)	–
C[C@](Cc1ccc(O)c(O)c1)(NN)C(=O)O	15.5% (inactive)	–
COc1cc(/C=C(\C#N)C(=O)Nc2nnc(C(F)(F)F)s2)ccc1OCc1ccc(C(F)(F)F)cc1C(F)(F)F	–	16.5 µM (active)
N[C@@H](CCC(=O)N[C@H](CSN=O)C(=O)NCC(=O)O)C(=O)O	2.65% (inactive)	–
N[C@@H](CS(=O)O)C(=O)O	-11.2% (inactive)	–
COCc1nc2c([nH]1)c(=O)n(C)c(=O)n2CC(C)C	14.1% (inactive)	–
CC(O)C(O)[C@H]1CNc2nc(N)[nH]c(=O)c2N1 (stereo not given in full)	0.179% (inactive)	–
COc1ccccc1N1CCN(CCCNc2c(C)c(=O)n(C)c(=O)n2C)CC1	2.75% (inactive)	–
Clc1nccc2c1ccc1ccccc12	5.21% (inactive)	–
N#C/C(=C\c1ccc(O)c(O)c1)C(=O)NCCCNC(=O)/C(C#N)=C/c1ccc(O)c(O)c1	-1.68% (inactive)	–
CC(N)=O	16.8% (inactive)	–
CC1=C(/C=C/C(C)=C/C=C/C(C)=C\C(=O)O)C(C)(C)CCC1	-4.31% (inactive)	–
C=CCn1c(=O)c2c(nc(-c3ccc(S(=O)(=O)O)cc3)n2C)n(C)c1=O	-2.22% (inactive)	–
O=S(=O)(c1cccc2c(Cl)cccc12)N1CCCNCC1	-4.5% (inactive)	–
Oc1cc(O)c2c(c1)O[C@H](c1ccc(O)c(O)c1)[C@@H](O)C2	4.8% (inactive)	–

From PubChem BioAssay (NCATS)
